In PubChem BioAssay (EPA / NIEHS):
Activity calls are given as the source filed them. Rule for the calls: active = hit-call score of the fitted dose curve at least 0.9, where 1 is the maximum; inactive = score below 0.9.

experiment: CCTE_Harrill_HTTr_Viability_MCF7: CCTE's 6-hour Cell Viability Assessment for the High-Throughput Transcriptomics (HTTr) Platform, in MCF-7 cells cultured in DMEM + 10% fetal bovine serum, Harrill Lab (AID 2284010)
Source text: This is a cell-based assay that evaluates cell viability using high content imaging to evaluate membrane integrity using propidium iodide dye exclusion in a 384 well format.One of seven assay components measured from the CCTE_Harrill_HTTr_Viability assay. This was part of a full screening experiment. This is a cell-based assay that evaluates cell viability in MCF-7 cells cultured in DMEM + 10% fetal bovine serum. High content imaging is used to evaluate membrane integrity using propidium iodide dye exclusion. Measurements are taken at 6 hours after chemical dosing in 384-well format.The assay component endpoint CCTE_Harrill_HTTr_Viability_MCF7 was analyzed with bidirectional fitting relation to DMSO as the negative control and baseline of activity. Using a type of viability reporter, gain-of-signal activity can be used to evaluate membrane integrity using propidium iodide dye exclusion to understand changes in cytotoxicity. To generalize the intended target to other relatable targets, this assay endpoint is annotated to cell cycle, where the subfamily is cytotoxicity.
Chemicals were tested in MCF7 cells in an eight point dilution series with a six hour exposure duration.

Compound	outcome	AC50
CC(=O)/C=C/C1=C(C)CCCC1(C)C	inactive	–
CCCCN	inactive	–
CC1(C)[C@H]2CC[C@]1(C)[C@H](O)C2	inactive	–
OCCN1CCNCC1	inactive	–
N#Cc1ccc(CC(=NNC(=O)Nc2ccc(OC(F)(F)F)cc2)c2cccc(C(F)(F)F)c2)cc1	inactive	–
COC(C)CCO (stereo not given)	inactive	–
Clc1ccc(Cl)c(Cl)c1Cl	inactive	–
CC(C)C[C@H]1C(=O)N2CCC[C@H]2[C@]2(O)O[C@](NC(=O)[C@@H]3C=C4c5cccc6[nH]c(Br)c(c56)C[C@H]4N(C)C3)(C(C)C)C(=O)N12	inactive	–
c1ccc2c(c1)c1cccc3ccc4cccc2c4c31	inactive	–
CC1CCC2CC1C2(C)C (stereo not given)	inactive	–
CCN(CC)c1ccc2c(-c3ccccc3C(=O)O)c3ccc(=[N+](CC)CC)cc-3oc2c1	–	0.394 µM (active)
c1ccc2sc(SN(C3CCCCC3)C3CCCCC3)nc2c1	inactive	–
O=Nc1ccc(Nc2ccccc2)cc1	inactive	–
COc1cc2ncnc(Nc3cccc(Cl)c3)c2cc1OC	inactive	–
CNC(=O)Oc1ccc2c(c1)[C@]1(C)CCN(C)[C@@H]1N2C	inactive	–
CCCCCCCCC=O	inactive	–
CC(C)(Oc1ccc(CCNC(=O)c2ccc(Cl)cc2)cc1)C(=O)O	inactive	–
Cc1cccc(C)c1C	inactive	–
c1ccc2[nH]ccc2c1	inactive	–
CN(CCOc1ccc(CC2SC(=O)NC2=O)cc1)c1ccccn1 (stereo not given)	inactive	–

Compound	outcome	AC50
CCC(=O)OCc1ccccc1	inactive	–
CC(CN1c2ccccc2Sc2ccccc21)N(C)C (stereo not given)	inactive	–
CC(=O)O[C@]1(C(C)=O)CC[C@H]2[C@@H]3C[C@H](C)C4=CC(=O)CC[C@]4(C)[C@H]3CC[C@@]21C	inactive	–
NC(=O)NC1NC(=O)NC1=O (stereo not given)	inactive	–
CCCCCCCCC	inactive	–
Cc1ccc(C=O)s1	inactive	–
Cc1c(Cl)c(=O)oc2cc(O)ccc12	inactive	–
Cc1cccc(Nc2ccccc2C(=O)O)c1C	inactive	–
CCCCCCCCCCCCOCCO	inactive	–
CNCCCC12CCC(c3ccccc31)c1ccccc12	–	47.3 µM (active)
CC(c1cc2ccccc2s1)N(O)C(N)=O (stereo not given)	inactive	–
NC(N)=NC(=O)c1nc(Cl)c(N)nc1N	inactive	–
CCCCC(CC)COC(=O)/C=C\C(=O)OCC(CC)CCCC (stereo not given)	inactive	–
CCCCO	inactive	–
CCCOCC(C)O (stereo not given)	inactive	–
CN1[C@@H]2CC(OC(=O)[C@H](CO)c3ccccc3)C[C@H]1[C@@H]1O[C@@H]12 (stereo not given in full)	inactive	–
CNC[C@H](O)c1cccc(O)c1	inactive	–
CC1=CCC(O)(C(C)C)CC1 (stereo not given)	inactive	–
CCC(C)CCCC(C)(C)O (stereo not given)	inactive	–
BrC1CCC(Br)C(Br)CCC(Br)C(Br)CCC1Br (stereo not given)	inactive	–
